Screening data from PubChem.
Not all results are given here.
aSyn 5UTR act = Activators working through SNCA 5'UTR binding (MLPCN); alpha-synuclein 5'UTR reporter, activators screen; activity score, % (tested at 7.5 µM), hits read low; 300,000 tested, 7.1% active; in the data active = activity score below about -60%
Numbers without * were called inactive.

SMILES	aSyn 5UTR act
O=C(c1ccc(S(=O)(=O)Cc2cc(F)ccc2F)c([N+](=O)[O-])c1)N1CCCCC1	-102*
O=C(/C=C/Nc1ccccc1C(=O)O)c1cccs1	-72*
Cc1cc(C)n(-c2nc3ccccc3c(=O)n2OCC(=O)OCc2ccccc2)n1	62
COc1ccc(-c2nnc(SC(C)C(=O)Nc3ccc4c(c3)OCCO4)o2)cc1 (configuration not stated)	-101*
Cc1ccc(NC(=O)c2oc3ccccc3c2C)nc1	-94*
COc1ncnc2sc(-c3ccccc3)cc12	-168*
Nc1c(C(=O)c2ccc(Cl)cc2)oc2ccccc12	-111*
Cc1ccc(COc2ccc(Br)cc2/C=N/O)cc1	-156*
Cn1c(SCc2ccc(C#N)cc2Cl)nc2ccccc21	-176*
COc1ccc(NC(=O)c2ccc3ccccc3c2)cc1	-92*
O/N=C\c1cnc(N2CCN(c3ccccc3)CC2)s1	-75*
O=c1[nH]c2ccccc2nc1/C=C/c1ccc(Cl)cc1	-227*
O=C(CNCc1cccs1)Nc1ccc(N2CCCCCC2)cc1	-63*
Cc1sc2nc3ccc(NCc4ccco4)nn3c(=O)c2c1C	-119*
CC(C)(C)C1CCc2sc(-c3nnc(CCl)o3)cc2C1 (configuration not stated)	-64*
COc1ccc(NC(=O)NCCC2=CCCCC2)cc1	-131*
Cc1ccc(NC(=O)c2cc3ccccc3o2)nc1	-95*
N#C/C(=N\Nc1cccc2ccccc12)c1nnc2n1CCCCC2	-71*
O=C(CCc1nc2ccccc2c(=O)[nH]1)Nc1nc(-c2cccs2)cs1	-89*
N#C/C(=C\c1ccc(N2CCOCC2)o1)c1ccccc1	-223*
N#C/C(=C/c1ccc(N2CCOCC2)o1)c1ccc(Br)cc1	-284*
Oc1ccccc1CNc1ccc(Br)cn1	-300*
CC(C)(C)c1csc(NC(=O)Nc2ccccc2)n1	-141*
N=c1oc2ccccc2cc1C(=O)Nc1cccc(F)c1	-122*
COc1ccc(C(=O)CC(=O)C(=O)Nc2ccc(C)c(C)c2)cc1	-63*
SMILES	aSyn 5UTR act
CC1CCCCC1NC(=O)c1cc2c(=O)n3ccccc3nc2n1C (configuration not stated)	-66*
Cc1cc(N/C=C/C(=O)c2ccc(Br)cc2)no1	-198*
Nc1sc(-c2ccccc2)n[n+]1Cc1cccc2cccnc12	53
Fc1cccc(Cn2ccc(-c3ccc4c(c3)OCO4)n2)c1	-97*
CCOc1ccc(NC(=O)c2ccccc2-c2ccccc2C(=O)O)cc1	-63*
CCOc1ccc(NC(=S)c2ccc3ccccc3n2)cc1	-67*
COc1ccc2cc(-c3ccccc3)ncc2c1	-65*
CCc1c(C)c(C#N)c2nc3ccccc3n2c1Cl	105
CCOC(=O)c1ccc(NC(=S)Nc2ccccc2)cc1	-147*
COc1cccc(NC(=O)CSc2nnc(-c3cccc(OC(C)C)c3)n2N)c1	-73*
O=C(O)c1ccc(N/N=C/C=C/c2ccccc2)cc1	-125*
OCCN1CCN(CC/C=C2/c3ccccc3CSc3ccccc32)CC1	103
